PubChem BioAssay AID1347420 (Sanford-Burnham Center for Chemical Genomics, 2020)
Screen size: about 1,300 compounds; about 980 (75%) were called active. Another 4% or so got no clear call; they are omitted. This is one part of the list.

The compounds below were run against Sulfhydryl oxidase 1 (Homo sapiens) (UniProt O00391) (assay: inhibition of human sulfhydryl oxidase QSOX1 – biochemical, HyperBlu H2O2 luminescence, HTS, primary screen (AID 1347420; further: values above 100% were filed as inconclusive)). Settings: recombinant QSOX1, HyperBlu H2O2 luminescence; at 12.5 µM; stronger effect = higher value; active = any value above zero.
Sequence of Sulfhydryl oxidase 1 (Homo sapiens) (O00391 whole entry, looked up): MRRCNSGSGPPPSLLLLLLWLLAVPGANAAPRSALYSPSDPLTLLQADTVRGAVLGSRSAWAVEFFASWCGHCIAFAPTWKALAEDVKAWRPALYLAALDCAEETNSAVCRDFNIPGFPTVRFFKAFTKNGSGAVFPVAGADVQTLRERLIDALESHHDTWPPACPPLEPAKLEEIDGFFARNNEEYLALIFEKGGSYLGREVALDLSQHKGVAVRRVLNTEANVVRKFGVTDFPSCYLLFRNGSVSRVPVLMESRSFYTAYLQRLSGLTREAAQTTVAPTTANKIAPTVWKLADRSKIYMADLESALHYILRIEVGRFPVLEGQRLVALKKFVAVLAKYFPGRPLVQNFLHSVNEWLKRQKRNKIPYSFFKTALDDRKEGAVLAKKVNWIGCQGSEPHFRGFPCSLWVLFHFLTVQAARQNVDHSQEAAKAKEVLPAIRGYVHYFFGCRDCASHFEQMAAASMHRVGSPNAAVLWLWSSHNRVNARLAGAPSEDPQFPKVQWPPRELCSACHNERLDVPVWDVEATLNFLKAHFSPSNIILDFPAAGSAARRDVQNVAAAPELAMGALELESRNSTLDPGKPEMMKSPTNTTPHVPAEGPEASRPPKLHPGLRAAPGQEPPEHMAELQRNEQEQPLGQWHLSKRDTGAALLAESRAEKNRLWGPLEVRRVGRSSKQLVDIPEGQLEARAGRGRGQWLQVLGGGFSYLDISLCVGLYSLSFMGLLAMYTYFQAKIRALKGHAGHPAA

SMILES | inhibition
Cc1scc2c1N(C(=O)CN1CCN(C)CC1)c1ccccc1NC2=O | 1.1% (active)
CS(=O)(=O)Nc1ccc([N+](=O)[O-])cc1Oc1ccccc1 | 97.4% (active)
CNCC[C@H](Oc1ccc(C(F)(F)F)cc1)c1ccccc1 | 0.1% (active)
Nc1nc(OCc2ccccc2)c2[nH]cnc2n1 | 5.5% (active)
CSc1ccc2c(c1)C(N1CCN(C)CC1)Cc1ccccc1S2 (stereo not given) | 1.3% (active)
CC(=O)NCCc1c[nH]c2ccc(O)cc12 | 92.2% (active)
NC(=O)N1c2ccccc2C=Cc2ccccc21 | 12.3% (active)
COc1cc2nc(N3CCN(C(=O)C4COc5ccccc5O4)CC3)nc(N)c2cc1OC (stereo not given) | 11.9% (active)
CCC1(O)CC2CN(CCc3c([nH]c4ccccc34)[C@@](C(=O)OC)(c3cc4c(cc3OC)N(C=O)C3[C@]45CCN4CC=C[C@@](CC)([C@@H](OC(C)=O)[C@]3(O)C(=O)OC)[C@H]45)C2)C1 (stereo not given in full) | 2.9% (active)
COC(=O)[C@H]1[C@H]2C[C@H]3c4[nH]c5ccccc5c4CCN3C[C@H]2CC[C@@H]1O | 50.6% (active)
O=c1cc(O)cc(/C=C/c2ccc(O)c(O)c2)o1 | 84.2% (active)
N=c1ccn2c(n1)OC1C(O)[C@@H](CO)O[C@H]12 (stereo not given in full) | 6.1% (active)
O=C(O)CP(=O)(O)O | 10% (active)
CCCN(CC1CC1)c1nc(C)nc(Nc2c(Cl)cc(Cl)cc2Cl)c1Cl | 3.7% (active)
C1CCc2nnnn2CC1 | 15.2% (active)
Cc1ccc(/C(=C\CN2CCCC2)c2ccccn2)cc1 | -62.9% (inactive)
CN1C2CCC1CC(OC(c1ccccc1)c1ccccc1)C2 (stereo not given) | 7.5% (active)
CCC1(O)CC2CN(CCc3c([nH]c4ccccc34)[C@@](C(=O)OC)(c3cc4c(cc3OC)N(C)C3[C@]45CCN4CC=C[C@@](CC)([C@@H](OC(C)=O)[C@]3(O)C(=O)OC)[C@H]45)C2)C1 (stereo not given in full) | 18.8% (active)
O=c1onc2cnc3ccccc3n12 | 6.8% (active)
N[C@@H]1CONC1=O | -0.9% (inactive)
N=C(N)c1ccccc1 | -0.4% (inactive)
C=C1N=C(N=NC2=C(S(=O)(=O)[O-])[C+]=C(S(=O)(=O)[O-])[C+]=C2)[C+](COP(=O)([O-])O)C(C=O)=C1O | 6.1% (active)
O[Si](CCCN1CCCCC1)(c1ccc(F)cc1)C1CCCCC1 (stereo not given) | 4.4% (active)
O=c1[nH]ccc2c(O)cccc12 | 41.9% (active)
COc1ccc(-c2cc3ncc(C)n3c(Nc3ncccc3C(N)=O)n2)cc1OC | 20.4% (active)
CN1CC(=O)N/C1=N\C(=O)Nc1cccc(Cl)c1 | -0.6% (inactive)
O=c1ccc2c(OCCCCc3ccccc3)c3ccoc3cc2o1 | 18.3% (active)
NC(N)=NC(=O)Cc1c(Cl)cccc1Cl | 16.4% (active)

SMILES | inhibition
C[C@@H](CN1CCC(Cc2ccccc2)CC1)[C@@H](O)c1ccc(O)cc1 | 3.7% (active)
N[C@H](C(=O)O)[C@H]1C[C@@H]1C(=O)O | 20.9% (active)
COc1cc(CNC(=O)CCCCCCC(C)C)ccc1O | 15.1% (active)
CCCCCCCC/C=C\CCCCCCCC(=O)NCc1ccc(O)c(OC)c1 | 8% (active)
Cc1[nH]c(=O)c(C#N)cc1-c1ccncc1 | 15.5% (active)
CC(=O)c1ccc(S(=O)(=O)NC(=O)NC2CCCCC2)cc1 | -1.5% (inactive)
Cn1c(=O)[nH]c2ncn(C)c2c1=O | -0.4% (inactive)
Fc1ccc(C(OCCCc2cnc[nH]2)c2ccc(F)cc2)cc1 | 10.8% (active)
CC[C@H](C)C(=O)O[C@H]1CCC=C2C=C[C@H](C)[C@H](CC[C@@H]3C[C@@H](O)CC(=O)O3)[C@H]21 | 8.8% (active)
NC12CC3CC(CC(C3)C1)C2 | 33.3% (active)
CC(COc1ccccc1)N(CCCl)Cc1ccccc1 (stereo not given) | -3.7% (inactive)
OCC1O[C@H]([S-])[C@@H](O)C(O)[C@@H]1O.[Au+] (stereo not given in full) | 29.5% (active)
Nc1ccc(N2C(=O)c3ccccc3C2=O)c(Cl)c1 | 7.7% (active)
CCNC(=O)[C@H]1O[C@@H](n2cnc3c(N)nc(NCCc4ccc(CCC(=O)O)cc4)nc32)C(O)[C@H]1O (stereo not given in full) | 45.5% (active)
N[C@@H](CCC(=O)N[C@H](CSN=O)C(=O)NCC(=O)O)C(=O)O | 15.7% (active)
C[C@@H](O)[C@H]1C(=O)N2C(C(=O)O)=C(SCCN=CN)C[C@H]12 | 17.6% (active)
CC1=C(C(=O)O)N2C(=O)[C@@H](NC(=O)C(N)c3ccccc3)[C@H]2SC1 (stereo not given in full) | 37.1% (active)
COc1ccc(CN(CCN(C)C)c2ccccn2)cc1 | 36.6% (active)
Cn1c(=O)c2c(nc(/C=C/c3cccc(Cl)c3)n2C)n(C)c1=O | 8.5% (active)
NS(=O)(=O)c1cc2c(cc1Cl)NC=NS2(=O)=O | 4.3% (active)
O=C(O)C1CCNCC1 | 1.7% (active)
N[C@@H](CS(=O)O)C(=O)O | 16% (active)
CC(=O)[C@H]1CC[C+]2C3CC=C4C[C@@H](OS(=O)(=O)[O-])CC[C@]4(C)C3CC[C@@]21C (stereo not given in full) | -11.2% (inactive)
C=C[C@@]1(C)CC(=O)[C@]2(O)[C@@]3(C)[C@H](O)CCC(C)(C)[C@@H]3[C@H](O)[C@H](OC(C)=O)[C@@]2(C)O1 | -4.2% (inactive)
CNC1(C)C2CCC(C2)C1(C)C (stereo not given) | -4.4% (inactive)
CN(C)CCOC(c1ccccc1)c1ccccc1 | 15.9% (active)
COc1cc(SC)ccc1C(=O)N1CCC(Cc2ccccc2)CC1 | -5.8% (inactive)
